Among the test systems are RPMI-8226 leukemia; OVCAR-8 ovarian; OVCAR-5 ovarian; OVCAR-4 ovarian; SK-OV-3 ovarian; IGROV1 ovarian; OVCAR-3 ovarian; HS 578T breast; NCI/ADR-RES ovarian; T-47D breast; BT-549 breast; MDA-MB-435 melanoma; SW-620 colon; MCF7 breast; HCT-116 colon; HCC-2998 colon; KM12 colon.
Holding throughout (test): NCI-60 one-dose screen, 48 h (100 = growth as untreated, 0 = no growth, -100 = all killed)
Settings in all cases: 10 µM unless noted

The panel holds about 83,000 compounds, 20% with a hit somewhere; the sample as a whole holds those more often.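 Assay: single dose, 48 h. Readout: percent growth (0 = no net growth; negative = cell death). Active: <10.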 Unmarked numbers belong to inactive results. Activity calls are given as the source filed them.

Regarding `O=C(CN1CCN(c2cc3c(cc2F)c(=O)c(C(=O)O)cn3C2CC2)CC1)Nc1ccc(C(=O)/C=C/c2ccc(Cl)cc2)cc1`, the growth in the assay on RPMI-8226 leukemia was 90.2%; in the assay with OVCAR-8 ovarian it was 98%; in the assay on OVCAR-5 ovarian, 115%; in the assay with OVCAR-4 ovarian it was 95.4%; with SK-OV-3 ovarian, 110%; in the assay with IGROV1 ovarian, 121%. Further, the growth in the assay with OVCAR-3 ovarian is 128%; in the assay on HS 578T breast it was 108%; with NCI/ADR-RES ovarian, 111%; in the assay with T-47D breast it was 106%; in the assay on BT-549 breast, 91.1%; with MDA-MB-435 melanoma, 101%. Moreover, the growth is 111% in the assay on SW-620 colon; 91.7% in the assay with MCF7 breast; 41.3% in the assay on HCT-116 colon; 103% with HCC-2998 colon; 120% in the assay on KM12 colon.

As for `Cn1c(=O)c2c(nc3n2CCN(CCc2ccc(OCCN4CCOCC4)cc2)C3)n(C)c1=O`, the growth in the assay on RPMI-8226 leukemia was 100%; in the assay on OVCAR-8 ovarian it was 109%; in the assay on OVCAR-5 ovarian, 103%; in the assay with OVCAR-4 ovarian, 95.5%; in the assay on SK-OV-3 ovarian, 118%; with IGROV1 ovarian it was 108%. Moreover, the growth with OVCAR-3 ovarian was 110%; in the assay on HS 578T breast it was 106%; in the assay with NCI/ADR-RES ovarian, 112%; in the assay with T-47D breast, 93.6%; in the assay with BT-549 breast it was 109%; with MDA-MB-435 melanoma, 105%. The growth was 105% with SW-620 colon; 95.7% in the assay with MCF7 breast; 109% in the assay with HCT-116 colon; 122% in the assay with HCC-2998 colon; 103% in the assay on KM12 colon.

Regarding `CCN1C(=O)N[C@H]2[C@@H]3NC(=O)c4ccc(Cl)n4[C@@H]3C[C@]21O`, the growth with RPMI-8226 leukemia was -21.2% (active); with OVCAR-8 ovarian, 1.27% (active); in the assay on OVCAR-5 ovarian, 24.5%; in the assay on OVCAR-4 ovarian, 3.02% (active); in the assay on SK-OV-3 ovarian, 28.6%; with IGROV1 ovarian it was 1.44% (active). The growth was 2.22% (active) in the assay on OVCAR-3 ovarian; -10.9% (active) in the assay with HS 578T breast; 76.4% in the assay on NCI/ADR-RES ovarian; -7.84% (active) in the assay with T-47D breast; -23.4% (active) with BT-549 breast; 0.981% (active) in the assay with MDA-MB-435 melanoma. Besides, the growth with SW-620 colon is 3.96% (active); in the assay on MCF7 breast, 1.38% (active); with HCT-116 colon it was 0.673% (active); in the assay on HCC-2998 colon, 2.42% (active); in the assay on KM12 colon it was 5.68% (active).

As to `Cc1cc2c(C(C)C)c(O)c(O)c(C=NCCCCCCC(=O)O)c2c(O)c1-c1c(C)cc2c(C(C)C)c(O)c(O)c(C=NCCCCCCC(=O)O)c2c1O`, the growth with RPMI-8226 leukemia is 10.1%; in the assay with OVCAR-8 ovarian it was 30.6%; with OVCAR-5 ovarian it was 55.9%; in the assay with OVCAR-4 ovarian, 28.2%; in the assay on SK-OV-3 ovarian, 63.7%; in the assay on IGROV1 ovarian, 28.6%. The growth with OVCAR-3 ovarian was 25.8%; in the assay with HS 578T breast it was 22.2%; with NCI/ADR-RES ovarian it was 67.6%; with T-47D breast, 26.9%; in the assay with BT-549 breast it was 37.8%; in the assay on MDA-MB-435 melanoma, 27.2%. The growth is 27.2% with SW-620 colon; 11.7% in the assay on MCF7 breast; 17.6% with HCT-116 colon; 33.5% with HCC-2998 colon; 15.7% with KM12 colon.

For the molecule `NC(=O)c1c(NC(=O)c2ccc3c(c2)OCO3)sc2c1CCC(=O)C2`, the growth with RPMI-8226 leukemia is -34.9% (active); with OVCAR-8 ovarian, -15.9% (active); in the assay with OVCAR-5 ovarian, -49.8% (active); in the assay on OVCAR-4 ovarian it was -70.8% (active); with SK-OV-3 ovarian, -11.7% (active); in the assay on IGROV1 ovarian it was -17.1% (active). The growth is -47% (active) in the assay with OVCAR-3 ovarian; 16.7% in the assay with HS 578T breast; -6.35% (active) with NCI/ADR-RES ovarian; -39.7% (active) in the assay with T-47D breast; -6.08% (active) with BT-549 breast; 2.97% (active) in the assay with MDA-MB-435 melanoma. For the same molecule, the growth with SW-620 colon is -10.8% (active); in the assay with MCF7 breast, -7.93% (active); with HCT-116 colon it was -56.3% (active); with HCC-2998 colon it was 12.5%; with KM12 colon, -20.6% (active).

Consider `COc1cc(/C=C/C(=O)c2ccc(NC(=O)CN3CCN(c4cc5c(cc4F)c(=O)c(C(=O)O)cn5C4CC4)CC3)cc2)cc(OC)c1OC`, for which the growth is -18.8% (active) in the assay with RPMI-8226 leukemia; 4.74% (active) with OVCAR-8 ovarian; 16.9% in the assay with OVCAR-5 ovarian; 16.4% in the assay on OVCAR-4 ovarian; 33.3% with SK-OV-3 ovarian; -1.19% (active) in the assay on IGROV1 ovarian. The growth was -25.8% (active) in the assay on OVCAR-3 ovarian; 76.8% in the assay with HS 578T breast; 98.2% with NCI/ADR-RES ovarian; 17.5% with T-47D breast; -86.7% (active) in the assay with BT-549 breast; -1.52% (active) in the assay with MDA-MB-435 melanoma. The growth is 6.38% (active) in the assay with SW-620 colon; 26.5% in the assay with MCF7 breast; -88.2% (active) in the assay with HCT-116 colon; -11.6% (active) in the assay on HCC-2998 colon; -65.1% (active) in the assay with KM12 colon.

With `CC1=CNNc2c3ncnc-3ncn21`, the growth in the assay on RPMI-8226 leukemia is 103%; in the assay on OVCAR-8 ovarian it was 107%; with OVCAR-5 ovarian it was 101%; in the assay on OVCAR-4 ovarian, 111%; with SK-OV-3 ovarian it was 103%; in the assay on IGROV1 ovarian, 108%. In addition, the growth with OVCAR-3 ovarian is 105%; in the assay with HS 578T breast, 110%; in the assay on NCI/ADR-RES ovarian, 105%; in the assay on T-47D breast, 101%; with BT-549 breast, 106%; with MDA-MB-435 melanoma, 111%. Besides, the growth with SW-620 colon is 102%; in the assay with MCF7 breast, 111%; in the assay with HCT-116 colon it was 102%; with HCC-2998 colon, 102%; with KM12 colon, 103%.

Turning to `Cn1cc(C=O)c2ccccc21`, the growth in the assay with RPMI-8226 leukemia is 98.4%; with OVCAR-8 ovarian, 95.2%; in the assay with OVCAR-5 ovarian it was 101%; with OVCAR-4 ovarian, 101%; in the assay on SK-OV-3 ovarian, 101%; in the assay with IGROV1 ovarian, 88.6%. Moreover, the growth is 106% in the assay with OVCAR-3 ovarian; 107% in the assay with HS 578T breast; 100% in the assay on NCI/ADR-RES ovarian; 102% in the assay with T-47D breast; 106% in the assay with BT-549 breast; 106% in the assay with MDA-MB-435 melanoma. The growth was 95.1% in the assay with SW-620 colon; 99.3% in the assay with MCF7 breast; 102% with HCT-116 colon; 100% in the assay with HCC-2998 colon; 102% in the assay on KM12 colon.

As for `COc1ccc(/C=C2\CCCC3=C2NC(C)=NC3c2ccc(OC)c(OC)c2)cc1OC` (stereo not drawn), the growth is -25.8% (active) in the assay with RPMI-8226 leukemia; 3.09% (active) in the assay with OVCAR-8 ovarian; 4.73% (active) in the assay with OVCAR-5 ovarian; 21% in the assay with OVCAR-4 ovarian; 6.97% (active) with SK-OV-3 ovarian; 24.4% in the assay on IGROV1 ovarian. Moreover, the growth in the assay on OVCAR-3 ovarian was 2.97% (active); in the assay on HS 578T breast it was 59%; with NCI/ADR-RES ovarian it was 11.2%; in the assay on T-47D breast, 11.2%; in the assay with BT-549 breast, -16.1% (active); in the assay with MDA-MB-435 melanoma, 1.49% (active). The growth is -28.8% (active) in the assay with SW-620 colon; 26.3% with MCF7 breast; -95.7% (active) in the assay with HCT-116 colon; -47.8% (active) in the assay on HCC-2998 colon; 6.19% (active) in the assay on KM12 colon.

(Values after PubChem BioAssay (NCI).)
